Reference: PubChem BioAssay AID977621 (Broad Institute, 2014)
Among all 1,900 compounds or so, fewer than 10 were called active. Another 6% or so got no clear call; they are omitted.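 The calls were made as follows: active = Wild-type ribosome reporter drop at least double the humanized mutant ribosome reporter drop, growth loss under a set limit; inconclusive = no clear call, values can overlap the other calls; inactive = the rest.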 The list is a sample of the results.

test: wild-type E. coli growth inhibition versus H69 humanized strain – H69 mutant RFP, wild-type GFP, cherry-pick, dose response (AID 977621); conditions: fluorescence, 24 h; series mostly up to 50 µM;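 also: wild-type GFP and H69 mutant RFP strains grown together 50/50 in each well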

outcome, inactive:
O=C(Nc1cccc(Cl)c1)N1C[C@@H]2[C@H](c3ccccc31)[C@H](CO)N2Cc1ccncc1
CNC(=O)c1ccsc1NC(=O)c1ccc(S(=O)(=O)N2CCc3ccccc32)cc1
Cc1ccccc1S(=O)(=O)NC(=O)C1(C)CCN1C(=O)C1(c2ccc(Cl)cc2)CC1 (configuration not stated)
CCc1c(N=O)c(-c2ccccc2)n(O)[n+]1[O-]
CCc1cc2cc(OC)ccc2nc1SCC(=O)Nc1cc(OC)c(OC)cc1C(=O)O
CC1CCCC(NC(=O)COC(=O)[C@@H]2CC(O)CN2S(=O)(=O)c2ccc3c(c2)OCCO3)C1C (some centres not stated)
Cn1cc(CCC(=O)NCc2ccc3c(c2)OCO3)c2ccccc21
C[C@@H](Nc1nc(-c2ccccc2)nc2c1oc1ccccc12)C(=O)O
CC(=O)Nc1ccc(CNc2nc(NCCN(C)C)nc3cc(-c4ccccc4)sc23)cc1
Fc1cccc(Cl)c1CSc1ccc(-c2ccco2)nn1
Cc1ccc(C(=O)NCC(=O)OCC(=O)Nc2cccc(S(=O)(=O)N3CCCC3)c2)cc1C
Cc1cc(C)cc(NC(=O)c2cccc(NC(=O)C3C4CC5OC(=O)C3C5C4)c2)c1 (configuration not stated)
Cc1ccc(OCCCC(=O)NC(C)c2ccccc2)c(C)c1 (configuration not stated)
Cc1nn(C(C)(C)C)c(OC(=O)CC(C)C)c1S(=O)(=O)c1ccccc1
O=C(NCCc1csc(-c2ccccc2)n1)c1ccccc1F
Cc1cccc(NC(=O)c2nc(S(=O)(=O)Cc3ccccc3)ncc2Cl)c1
Cc1ccc(-c2c[n+](CC(=O)Nc3ccccc3)c3n2CCC3)cc1
COc1ccc(C(C)=O)cc1COc1ccc(Cl)c(C)c1
COc1cccc(S(=O)(=O)N2CCCCN3[C@H](C2)[C@H](c2ccc(C#CC(C)C)cc2)[C@@H]3CO)c1
COc1ccc2c(c1)c1ncn(Cc3ccccn3)c(=O)c1n2C
O=C(Nc1nnc(Cc2ccc(Cl)cc2)s1)c1ccncc1
Cc1ccc2c(N)c(C(=O)c3ccccc3)sc2n1
Cc1onc(-c2ccccc2Cl)c1C(=O)OCC(=O)c1ccccc1
COc1ccc(CN(C)C[C@H]2Oc3ccc(NS(=O)(=O)c4ccc(Cl)cc4)cc3CC(=O)N([C@@H](C)CO)C[C@H]2C)cc1
Cc1ccc(F)c(NC(=O)CCOc2ccccc2C)c1
COc1ccccc1N1CCN(Cc2ccc(OC)c3ccccc23)CC1
CC1CCCN(c2ccc(C(=O)NCCc3ccccc3)cn2)C1 (configuration not stated)
COc1ccc(C2=NN(C(=O)c3cccnc3)C(c3ccccc3)C2)cc1 (configuration not stated)
Cc1ncoc1C(=O)NCCC(c1ccccc1)c1ccccc1
OCCN(Cc1ccccc1)Cc1ccc(Cl)cc1
Cc1ccccc1-n1nnnc1SCCCC(=O)c1ccc(F)cc1
CCN(CC)C(=O)c1sc2nc(-c3ccccc3)ccc2c1N
CCn1c(NC(=O)c2nn(C)cc2Br)nc2ccccc21
Cc1ccc(S(=O)(=O)N2CC(=O)Nc3ccccc32)cc1C
COC(=O)c1cc(C)sc1NC(=O)CC1Nc2ccccc2NC1=O (configuration not stated)
O=C(NCCc1ccccc1)c1cccc(NC(=O)c2ccccc2)c1
C[C@@H]1CN([C@@H](C)CO)C(=O)c2cc(NS(=O)(=O)c3ccccc3)ccc2O[C@@H]1CN(C)Cc1ccc(C(=O)Nc2ccccc2N)cc1
